Consider 40 compounds from PubChem BioAssay (Tox21).

Molecules are shown by their SMILES. Results filed as inconclusive are left out. A call without a number means that no potency is given here. A number with no mark means an inactive call. The source made the active and inactive calls. Calls come from the whole dose curve; as a rule, active = well fitted activation curve with a large enough effect in the repeat runs; inconclusive = weak or mixed curves; inactive = flat fitted curve, though single readings scatter.

The experiment in a line: A CellTox Green Cytotoxicity Assay to monitor cytotoxicity in HEK293 cells - 24 hour (AID 1224875). Note: nearly all actives have a fitted effect of over 45% in size. As to conditions: CellTox Green fluorescence; series mostly up to 76.8 µM. The text has this:
National Center for Advancing Translational Sciences [NCATS]
NIH Chemical Genomics Center [NCGC]
U.S. Environmental Protection Agency [EPA]
National Institutes of Environmental Health Sciences [NIEHS]
National Toxicology Program [NTP]
Cell-based models are critical for drug discovery. Determining the natural cytotoxic effects resulting from test compounds is an essential research activity. A CellTox Green Cytotoxicity Assay to monitor cytotoxicity in real time of continues cell culture during 40 hours of the compound treatment was used to screen Tox21 10K library compounds in Hek293 cells. CellTox Green Cytotoxicity Assay is a nonlytic, homogeneous, biofluorescent method to measure cytotoxicity in cell culture after experimental manipulation. The assay system uses a proprietary asymmetric cyanine dye that is excluded from viable cells but preferentially stains the dead cell's DNA. […] Viable cells produce no appreciable increases in fluorescence. Therefore, the fluorescence signal produced by the binding interaction with dead cell DNA is proportional to cytotoxicity.
The mixture of Hek293 cell suspension and reagents were dispensed at 600cells/6 ul/well in 1536-well tissue culture treated black solid bottom plates using a Multidrop dispenser. After the assay plates were incubated at a 37 C/5% CO2 incubator for 5 hours, 23 nL of compounds dissolved in DMSO, positive and negative controls was transferred to the assay plate by a pintool work station. The plates were incubated at 37 C for 40 hours. The fluorescence intensity were measured at 0h, 8h, 16h, 24h, 32h and 40h time points using ViewLux plate reader during compound treatment.
For `FC(F)(F)C(F)(F)C(F)(F)C(F)(F)C(F)(F)C(F)(F)C(F)(F)C(F)(F)C(F)(F)C(F)(F)F`, the activity change was -7.77% [at 6.97 µM, hits give high values].
With `COc1cc(C)cc(O)c1`, the Potency entry is “inactive”.
`CCCc1ccccc1O`: the Potency entry is “inactive”.
`CC1=CC(C)C(C=O)C(C)C1` (stereo not given): the Potency entry was “inactive”.
`CC(C)N1C(=O)c2ccccc2C1=O`: the Potency entry is “inactive”.
The same measure, in the same setting: under `C#CC(C)(O)CC(C)C` (stereo not given) stands “inactive”; under `Nc1cc(N)cc(C(=O)O)c1`, “inactive”.
With `NC1CCN(c2cccc(Cl)n2)CC1`, the Potency entry was “inactive”.
On to `CCc1cc(S(=O)(=O)O)c2cc(C(C)C)cccc1-2`, for which the Potency entry is “inactive”.
The same measure, in the same setting: in the case of `C#CC(O)CCCCC` (stereo not given) it was “inactive”; in that of `CN(C)CCOC(c1ccc(Cl)cc1)c1ccccn1` (stereo not given), “inactive”; in that of `COCc1ccc(COC)cc1`, “inactive”.
For `CCO[Si](C)(OCC)OCC`, the Potency result is “inactive”.
On to `CC(C)c1cccc(O)c1`, for which the Potency result is “inactive”.
As to `Cc1nccn1CC1CCc2c(c3ccccc3n2C)C1=O` (stereo not given), the Potency entry is “inactive”.
`CCCCCCCCCCCl`: the Potency entry was “inactive”.
The same measure, in the same setting: under `c1ccc2cnncc2c1` stands “inactive”; under `CCC(=O)/C=C/c1ccc(OC)cc1`, “inactive”.
The same measure, in the same setting: in the case of `CCCC(C)CO` (stereo not given) it was “inactive”.
Take `COc1cc(O)cc(O)c1`: the Potency entry was “inactive”.
In the case of `CC(C)(C)OC(=O)N1C[C@@H](F)C[C@H]1C(=O)O`, the Potency entry is “inactive”.
As for `CCC(=O)c1cccc(Cl)c1`, the Potency result was “inactive”.
`CCn1cc(C(=O)O)c(=O)c2cc(F)c(N3CCN(C)CC3)cc21`: the activity change was -4.84% [at 15.8 µM, hits give high values].
Consider `COc1cc(CCC(C)=O)ccc1O`, for which the Potency result is “inactive”.
Same read-out and setting: in the case of `CC(C)[C@H](N)C(=O)OCCOCn1cnc2c(=O)[nH]c(N)nc21` it was “inactive”.
Same read-out and setting: in the case of `O=Cc1ccccc1[N+](=O)[O-]` it was “inactive”.
For the compound `CC1=CC(=O)CCC1`, the Potency result was “inactive”.
Consider `c1cc(CN2CCCCC2)cc(OCCCNc2nc3ccccc3s2)c1`, for which the Potency entry was “inactive”.
As to `O=C(O)/C=C/c1ccc(/C=C/C(=O)O)cc1`, the Potency entry was “inactive”.
As to `CC(=O)CCc1ccc(O)cc1`, the Potency entry was “inactive”.
Consider `CCCCC=O`, for which the Potency result is “inactive”.
Consider `CCOC(=O)Nc1ccc2c(c1)N(C(=O)CCN1CCOCC1)c1ccccc1S2`, for which the Potency result is “inactive”.
Consider `CC(C)(C)N(CCO)CCO`, for which the Potency entry was “inactive”.
Same read-out and setting: in the case of `CC(C)(C)CC(C)(C)N` it was “inactive”; in that of `O=C1OC(=O)c2cc([N+](=O)[O-])ccc21`, “inactive”.
Same read-out and setting: in the case of `OCC(O)[C@@H](O)[C@H](O)[C@H](O)CO[C@H]1O[C@H](CO)[C@@H](O)[C@H](O)[C@H]1O` (stereo not given in full) it was “inactive”; in that of `NC(=O)c1c(Cl)cccc1Cl`, “inactive”.
As for `COc1cc(C(=O)N2CCOCC2)cc(OC)c1OC`, the Potency entry was “inactive”.
For the compound `CCOC(=O)[C@H](CCc1ccccc1)N[C@@H](C)C(=O)N1CCC[C@H]1C(=O)O`, the Potency entry is “inactive”.
Turning to `CC(C)(O)C(=O)c1ccc(OCCO)cc1`, the Potency entry is “inactive”.
